Measurements as given in PubChem BioAssay (NCI).
About 83,000 compounds went through this panel and 20% of them were active in at least one assay; those are over-represented in the sample as a whole.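 96-well plates, one dose, 48 hours. Percent growth reported; active if below 10.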 Values without a mark were called inactive. Calls of active or inactive are those of the source.

System: HT29 colon
Test: NCI-60 one-dose screen, 48 h (100 = growth as untreated, 0 = no growth, -100 = all killed)
Conditions: 10 µM unless noted

Structure (SMILES)	growth
CC(O)C(NC(=O)C1CCCN1C(=O)CNC(=O)C1CC(=O)NCC(=O)NC(Cc2c[nH]c3ccccc23)C(=O)NC(Cc2ccc(O)cc2)C(=O)NCC(=O)NC(CO)C(=O)NC(CCC(N)=O)C(=O)NC(Cc2c[nH]c3ccccc23)C(=O)N1)C(=O)NCC(=O)NC(CCC(N)=O)C(=O)NC(CCCNC(=N)N)C(=O)NC(CC(=O)O)C(=O)O (stereo unspecified)	106%
COc1ccc(C(=O)/C=C/c2ccc(OCc3ccc(Cl)cc3)c(OC)c2)cc1OC	63.7%
c1ccc(CNc2ncnc3ccc(-c4cnc5[nH]ncc5c4)cc23)cc1	70.6%
O=C(CCN1C(=O)/C(=C/c2ccccc2)SC1=S)N1CCOCC1	102%
OC1CCN(CCCOc2c3ccccc3nc3c2oc2ccc(Cl)cc23)CC1	1.25% (active)
CN1C(=O)N(c2ccccc2)C2N=C(N/N=C/c3ccccc3)SC21 (stereo unspecified)	3.18% (active)
CN(C)c1ccc(-c2c(NC(C)(C)C)nc3c(OCCc4ccccc4)cccn23)cc1	10.2%
CN1C(=S)N(C)C2C1NN=C1SC(c3ccccc3)=CC(=O)N12 (stereo unspecified)	103%
C#Cc1nc(C2=C(C)C(=N\O)/C(=N/O)C2)cs1	111%
C[C@@H](Nc1c(C#N)cnc2ccc(-c3cnc(N)nc3)cc12)c1ccccc1	18.7%
O=C1Nc2ccc(Cl)cc2/C1=C/c1ccc(OCC(=O)c2ccc(Br)cc2)cc1	103%
CCN1C(=S)N(CC)C2C1N=C(SC)N2/N=C/C=C/c1ccccc1[N+](=O)[O-] (stereo unspecified)	93.5%
NS(=O)(=O)c1cccc(Nc2nc(SCC(=O)c3ccc(Cl)cc3)nc3ccccc23)c1	88.4%
O=C(CN1C(=O)/C(=C/c2ccccc2)SC1=S)N1CCOCC1	112%
Nc1c(C(=O)Nc2ccc(Cl)cc2)sc2nc(-c3cnccn3)cc(-c3cccs3)c12	-10.3% (active)
COc1ccccc1C(=O)CSc1nc(Nc2ccc(S(N)(=O)=O)cc2)c2ccccc2n1	102%
Clc1ccc(Cc2nnc3sc(-c4cccnc4)nn23)cc1	102%
Cc1c(NC(=O)CSc2nc3sc4c(c3c(=O)n2-c2ccc(Cl)cc2)CCCC4)c(=O)n(-c2ccccc2)n1C	101%
CCOC(=O)c1c(Nc2ccccc2)nn2c(N)c(C#N)c(-c3ccc(OC)cc3)nc12	76.7%

Structure (SMILES)	growth
N=C1CC(=O)NN1C(=O)CSc1nc2sc3c(c2c(=O)n1-c1ccc(Cl)cc1)CCCC3	126%
Clc1ccc2c(NCCCn3ccnc3)c3oc4ccc(Cl)cc4c3nc2c1	80.9%
CCN1C(=S)N(CC)C2C1NN=C1SC(c3ccccc3)=CC(=O)N12 (stereo unspecified)	106%
COc1ccc(COc2ccc(/C=C3/C(=O)Nc4cc(Cl)ccc43)cc2)cc1	107%
COC(=O)C(C)NS(=O)(=O)/N=C1\NC(=O)NC1=C(Cl)Cl (stereo unspecified)	115%
CC(=O)Oc1ccccc1C(=O)Nc1cc(C(C)C)ccc1C	91.5%
COc1ccc(N/N=C/c2c(-c3ccc(S(C)(=O)=O)cc3)nc3ccccn23)cc1	64.4%
O=C(CSc1nc2sc3c(c2c(=O)n1-c1ccc(Cl)cc1)CCCC3)N/N=C/c1ccc(F)cc1	60.6%
CC(C)NC(=O)c1cc(-c2ccc(NC(=O)Nc3ccc(N4CCOCC4)c(C(F)(F)F)c3)cc2)nc2cccnc12	60.8%
O=C(CCN1C(=O)/C(=C/c2ccccc2F)SC1=S)N1CCOCC1	87.1%
O=C1Nc2cc(Cl)ccc2/C1=C\c1ccc(OCc2ccc([N+](=O)[O-])cc2)cc1	76.8%
CCN(CC)c1ccc(C=O)c(OCc2cn(CC(=O)Nc3ccc(Cl)cc3)nn2)c1	73.2%
CCCC(=O)NC(c1ccc2c(c1)OC(F)(F)O2)c1cc(C)c2cccnc2c1O (stereo unspecified)	32.3%
C[C@@H]1CN(c2ccc3ncc(C#Cc4cncc(C(=O)Nc5ccc(CN6CCN(C)CC6)c(C(F)(F)F)c5)c4)n3n2)C[C@H](C)O1	-65.8% (active)
COc1cc(OC)c(C2SCC(=O)N2Nc2ncnc3ccccc23)cc1OC (stereo unspecified)	113%
CN(C)CCCOc1c2ccc(Cl)cc2nc2c1oc1ccccc12	-45.5% (active)
C#C[C@]1(O)CC[C@H]2[C@@H]3CC=C4c5sc(Nc6ccc(Cl)cn6)nc5CC[C@]4(C)[C@H]3CC[C@@]21C	47.2%
COc1cc2cc(Oc3ccc(NC(=O)c4cccc(C(F)(F)F)c4)cc3)c(C)nc2cc1OCCN1CCCCC1	-50.7% (active)
Cc1ccc(C(=O)Nc2cccc(C(F)(F)F)c2)cc1Nc1nc(-c2cnccn2)nc2c1cnn2C	32.9%

System: SNB-75 CNS
Test: as above
Conditions: 10 µM unless noted

Structure (SMILES)	growth
CC(O)C(NC(=O)C1CCCN1C(=O)CNC(=O)C1CC(=O)NCC(=O)NC(Cc2c[nH]c3ccccc23)C(=O)NC(Cc2ccc(O)cc2)C(=O)NCC(=O)NC(CO)C(=O)NC(CCC(N)=O)C(=O)NC(Cc2c[nH]c3ccccc23)C(=O)N1)C(=O)NCC(=O)NC(CCC(N)=O)C(=O)NC(CCCNC(=N)N)C(=O)NC(CC(=O)O)C(=O)O (stereo unspecified)	92.4%
COc1ccc(C(=O)/C=C/c2ccc(OCc3ccc(Cl)cc3)c(OC)c2)cc1OC	74.8%
c1ccc(CNc2ncnc3ccc(-c4cnc5[nH]ncc5c4)cc23)cc1	54.5%
O=C(CCN1C(=O)/C(=C/c2ccccc2)SC1=S)N1CCOCC1	92.1%
OC1CCN(CCCOc2c3ccccc3nc3c2oc2ccc(Cl)cc23)CC1	21%
CN1C(=O)N(c2ccccc2)C2N=C(N/N=C/c3ccccc3)SC21 (stereo unspecified)	-13.5% (active)
CN(C)c1ccc(-c2c(NC(C)(C)C)nc3c(OCCc4ccccc4)cccn23)cc1	48.4%
CN1C(=S)N(C)C2C1NN=C1SC(c3ccccc3)=CC(=O)N12 (stereo unspecified)	115%
C#Cc1nc(C2=C(C)C(=N\O)/C(=N/O)C2)cs1	60%
C[C@@H](Nc1c(C#N)cnc2ccc(-c3cnc(N)nc3)cc12)c1ccccc1	-13.2% (active)
O=C1Nc2ccc(Cl)cc2/C1=C/c1ccc(OCC(=O)c2ccc(Br)cc2)cc1	75.7%
CCN1C(=S)N(CC)C2C1N=C(SC)N2/N=C/C=C/c1ccccc1[N+](=O)[O-] (stereo unspecified)	82.2%
NS(=O)(=O)c1cccc(Nc2nc(SCC(=O)c3ccc(Cl)cc3)nc3ccccc23)c1	33.6%
O=C(CN1C(=O)/C(=C/c2ccccc2)SC1=S)N1CCOCC1	98.9%
Nc1c(C(=O)Nc2ccc(Cl)cc2)sc2nc(-c3cnccn3)cc(-c3cccs3)c12	14.2%
COc1ccccc1C(=O)CSc1nc(Nc2ccc(S(N)(=O)=O)cc2)c2ccccc2n1	106%
Clc1ccc(Cc2nnc3sc(-c4cccnc4)nn23)cc1	94.4%
Cc1c(NC(=O)CSc2nc3sc4c(c3c(=O)n2-c2ccc(Cl)cc2)CCCC4)c(=O)n(-c2ccccc2)n1C	72.6%
CCOC(=O)c1c(Nc2ccccc2)nn2c(N)c(C#N)c(-c3ccc(OC)cc3)nc12	-15.3% (active)

Structure (SMILES)	growth
N=C1CC(=O)NN1C(=O)CSc1nc2sc3c(c2c(=O)n1-c1ccc(Cl)cc1)CCCC3	73.7%
Clc1ccc2c(NCCCn3ccnc3)c3oc4ccc(Cl)cc4c3nc2c1	70.2%
CCN1C(=S)N(CC)C2C1NN=C1SC(c3ccccc3)=CC(=O)N12 (stereo unspecified)	129%
COc1ccc(COc2ccc(/C=C3/C(=O)Nc4cc(Cl)ccc43)cc2)cc1	83.8%
COC(=O)C(C)NS(=O)(=O)/N=C1\NC(=O)NC1=C(Cl)Cl (stereo unspecified)	98.8%
CC(=O)Oc1ccccc1C(=O)Nc1cc(C(C)C)ccc1C	26.1%
COc1ccc(N/N=C/c2c(-c3ccc(S(C)(=O)=O)cc3)nc3ccccn23)cc1	62.6%
O=C(CSc1nc2sc3c(c2c(=O)n1-c1ccc(Cl)cc1)CCCC3)N/N=C/c1ccc(F)cc1	107%
CC(C)NC(=O)c1cc(-c2ccc(NC(=O)Nc3ccc(N4CCOCC4)c(C(F)(F)F)c3)cc2)nc2cccnc12	82.6%
O=C(CCN1C(=O)/C(=C/c2ccccc2F)SC1=S)N1CCOCC1	94%
O=C1Nc2cc(Cl)ccc2/C1=C\c1ccc(OCc2ccc([N+](=O)[O-])cc2)cc1	57.5%
CCN(CC)c1ccc(C=O)c(OCc2cn(CC(=O)Nc3ccc(Cl)cc3)nn2)c1	103%
CCCC(=O)NC(c1ccc2c(c1)OC(F)(F)O2)c1cc(C)c2cccnc2c1O (stereo unspecified)	40.4%
C[C@@H]1CN(c2ccc3ncc(C#Cc4cncc(C(=O)Nc5ccc(CN6CCN(C)CC6)c(C(F)(F)F)c5)c4)n3n2)C[C@H](C)O1	-79.3% (active)
COc1cc(OC)c(C2SCC(=O)N2Nc2ncnc3ccccc23)cc1OC (stereo unspecified)	101%
CN(C)CCCOc1c2ccc(Cl)cc2nc2c1oc1ccccc12	-18.6% (active)
C#C[C@]1(O)CC[C@H]2[C@@H]3CC=C4c5sc(Nc6ccc(Cl)cn6)nc5CC[C@]4(C)[C@H]3CC[C@@]21C	-0.325% (active)
COc1cc2cc(Oc3ccc(NC(=O)c4cccc(C(F)(F)F)c4)cc3)c(C)nc2cc1OCCN1CCCCC1	90.8%
Cc1ccc(C(=O)Nc2cccc(C(F)(F)F)c2)cc1Nc1nc(-c2cnccn2)nc2c1cnn2C	77.4%
